Screen size: about 2,000 compounds; fewer than 10 were called active. Not all results are given here. Values without a mark were called inactive.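 Rule for the calls: active = growth inhibition of at least 75% in every replicate, which also brings the mean inhibition to 75% or more; inconclusive = mean inhibition 75% or more but some replicate under 75%; inactive = the rest.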
Assay: reduced viability of yeast carrying PfHsp90 – S. cerevisiae, BacTiter-Glo luminescence, antimalarial PfHsp90 inhibitor project, primary screen (AID 504594);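 note: 0% = DMSO neutral control wells and 100% = 20 µM radicicol control wells; higher value means stronger growth inhibition because the sign is flipped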
Conditions: S. cerevisiae expressing PfHsp90, BacTiter-Glo growth, 48 h; at 9.4 µM; hits give high values

SMILES | growth inhibition
Clc1ccc(CSC(Cn2ccnc2)c2ccc(Cl)cc2Cl)cc1 (stereo not given) | 95% (active)
COc1cc2c3cc1Oc1cc(ccc1O)C[C@@H]1c4c(cc(OC)c(O)c4Oc4ccc(cc4)C[C@H]3N(C)CC2)CCN1C | -1.85%
c1ccc(Cn2ccnc2)cc1 | -14.6%
CCOc1ccc(N2C(=O)NC(=O)/C(=C\c3cc(OC)c(OC)cc3[N+](=O)[O-])C2=O)cc1 | -0.939%
O=S(=O)(c1ccc(F)cc1)N1CCCCC1c1cccnc1 (stereo not given) | -1.69%
O=C1NC(=O)C2(Cc3ccccc3N3CCCC32)C(=O)N1c1ccc(Cl)cc1 (stereo not given) | -0.293%
CN1CCN(C(=O)OC2c3nccnc3C(=O)N2c2ccc(Cl)cn2)CC1 (stereo not given) | 6.28%
Cn1c(O)c(C=NCCc2c[nH]c3ccccc23)c(=O)n(C)c1=O | -4.75%
CC(C)(C)C(O)C(Oc1ccc(Cl)cc1)n1cncn1 (stereo not given) | 96.5% (active)
C[N+]1(C)CCN(c2ccccc2)CC1 | 4.14%
